# Assay results from the supplement of paper PMC11732987, “Enantioselective OTUD7B fragment discovery through chemoproteomics screening and high-throughput optimisation” (Communications Chemistry, 2025).
# A number with no mark means an inactive call.
# Experiments:
# Assay in all cases: log2 ratio of Biotin-Ahx-Ub-VS probe labelling (fragment/DMSO); higher = less target engagement (more negative = stronger competition), active = hit call of the paper (q ≤ 0.05, log2 ratio ≤ -1)
# Details in all cases: compound concentration: 200 uM; treatment time: 3 h
# ALG13 = target: T1, ALG13 (UniProt Q9NP73)
# T1 sequence (whole entry): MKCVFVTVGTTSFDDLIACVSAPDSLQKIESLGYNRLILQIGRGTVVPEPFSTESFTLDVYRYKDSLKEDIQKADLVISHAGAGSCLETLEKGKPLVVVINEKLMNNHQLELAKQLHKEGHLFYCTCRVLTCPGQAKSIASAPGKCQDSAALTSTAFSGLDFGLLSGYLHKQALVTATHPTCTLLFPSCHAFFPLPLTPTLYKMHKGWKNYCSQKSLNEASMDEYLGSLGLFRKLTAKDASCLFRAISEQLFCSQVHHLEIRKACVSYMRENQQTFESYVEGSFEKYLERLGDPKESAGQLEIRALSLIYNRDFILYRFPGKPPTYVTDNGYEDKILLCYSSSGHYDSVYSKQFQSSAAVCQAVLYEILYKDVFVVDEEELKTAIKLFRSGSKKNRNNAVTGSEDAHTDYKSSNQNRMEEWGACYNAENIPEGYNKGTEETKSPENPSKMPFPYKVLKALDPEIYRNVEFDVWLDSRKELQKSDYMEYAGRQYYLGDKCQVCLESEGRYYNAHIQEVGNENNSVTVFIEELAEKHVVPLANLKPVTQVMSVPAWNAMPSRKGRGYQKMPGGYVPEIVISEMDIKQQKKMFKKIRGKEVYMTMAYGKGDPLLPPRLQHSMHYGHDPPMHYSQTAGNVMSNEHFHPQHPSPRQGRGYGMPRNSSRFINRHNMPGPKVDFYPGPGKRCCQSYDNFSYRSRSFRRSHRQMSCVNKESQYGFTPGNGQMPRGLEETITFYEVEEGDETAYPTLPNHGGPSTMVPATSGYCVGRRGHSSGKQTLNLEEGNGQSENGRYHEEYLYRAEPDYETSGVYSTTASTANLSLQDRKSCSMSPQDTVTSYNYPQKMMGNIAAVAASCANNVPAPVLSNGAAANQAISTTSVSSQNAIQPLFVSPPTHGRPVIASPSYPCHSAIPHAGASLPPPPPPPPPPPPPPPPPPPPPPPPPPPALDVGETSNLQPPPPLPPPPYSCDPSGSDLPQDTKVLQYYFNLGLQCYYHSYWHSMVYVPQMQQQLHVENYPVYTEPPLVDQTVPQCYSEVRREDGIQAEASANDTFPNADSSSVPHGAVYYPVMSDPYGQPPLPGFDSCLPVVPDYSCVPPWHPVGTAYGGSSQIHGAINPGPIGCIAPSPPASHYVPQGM
# Summary of the method: (§1)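 Using Biotin-Ahx-Ub-VS at 0.5 µM final for 1 h, DUBs were labelled in HEK293T lysate (495 µg per sample) that had first been treated in triplicate with fragment at 200 µM or vehicle for 3 h. NeutrAvidin enrichment, LysC and trypsin digestion and diaPASEF LC-MS/MS followed. Spectronaut label-free quantities were global-median-normalised. Values are average log2 fragment/vehicle ratios by unpaired t-test, using proteins with ≥2 unique peptides.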
# ATXN3 = ATXN3 (UniProt P54252)
# Chain of ATXN3 (P54252 whole entry): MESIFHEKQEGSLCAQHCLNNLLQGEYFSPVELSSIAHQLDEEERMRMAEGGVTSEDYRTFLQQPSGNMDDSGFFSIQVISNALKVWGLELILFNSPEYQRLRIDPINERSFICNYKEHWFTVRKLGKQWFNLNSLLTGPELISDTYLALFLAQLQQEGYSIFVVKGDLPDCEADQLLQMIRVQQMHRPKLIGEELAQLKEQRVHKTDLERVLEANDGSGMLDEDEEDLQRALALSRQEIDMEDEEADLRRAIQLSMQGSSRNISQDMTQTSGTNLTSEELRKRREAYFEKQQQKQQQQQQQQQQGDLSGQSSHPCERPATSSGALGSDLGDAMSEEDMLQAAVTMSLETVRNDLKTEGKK
# Summary of the method: as §1
# BAP1 = target: T2, BAP1 (UniProt Q92560)
# T2 sequence (whole entry): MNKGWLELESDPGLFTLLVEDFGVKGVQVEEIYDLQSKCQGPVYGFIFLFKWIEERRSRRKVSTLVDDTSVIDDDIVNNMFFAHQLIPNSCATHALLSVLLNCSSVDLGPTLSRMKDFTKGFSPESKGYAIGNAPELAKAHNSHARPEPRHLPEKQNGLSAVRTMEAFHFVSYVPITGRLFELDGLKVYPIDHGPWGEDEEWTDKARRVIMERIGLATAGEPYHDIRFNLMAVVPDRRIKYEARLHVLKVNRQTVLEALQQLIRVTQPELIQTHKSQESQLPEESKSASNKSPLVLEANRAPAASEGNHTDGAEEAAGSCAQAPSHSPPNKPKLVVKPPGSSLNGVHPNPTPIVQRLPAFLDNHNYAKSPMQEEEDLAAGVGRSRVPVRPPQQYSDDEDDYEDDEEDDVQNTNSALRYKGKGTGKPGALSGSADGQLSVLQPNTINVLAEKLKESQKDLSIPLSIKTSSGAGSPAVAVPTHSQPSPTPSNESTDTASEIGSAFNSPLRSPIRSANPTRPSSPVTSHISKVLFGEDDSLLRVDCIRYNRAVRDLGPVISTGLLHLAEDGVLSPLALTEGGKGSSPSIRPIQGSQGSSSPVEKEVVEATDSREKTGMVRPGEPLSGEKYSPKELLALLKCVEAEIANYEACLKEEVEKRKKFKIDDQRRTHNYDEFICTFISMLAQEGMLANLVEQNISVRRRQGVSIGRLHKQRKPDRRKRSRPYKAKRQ
# Summary of the method: as §1
# EIF3F = EIF3F (UniProt O00303)
# Chain of EIF3F (O00303 whole entry): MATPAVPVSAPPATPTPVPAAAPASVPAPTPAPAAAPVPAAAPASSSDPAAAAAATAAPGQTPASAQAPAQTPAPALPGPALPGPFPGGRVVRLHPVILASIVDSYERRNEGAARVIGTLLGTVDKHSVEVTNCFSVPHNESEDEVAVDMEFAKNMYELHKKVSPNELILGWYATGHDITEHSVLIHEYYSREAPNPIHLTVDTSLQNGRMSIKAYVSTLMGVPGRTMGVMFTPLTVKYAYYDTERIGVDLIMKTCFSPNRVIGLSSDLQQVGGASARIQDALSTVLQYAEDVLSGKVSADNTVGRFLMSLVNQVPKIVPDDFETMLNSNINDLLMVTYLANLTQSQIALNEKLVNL
# Summary of the method: as §1
# EIF3H = EIF3H (UniProt O15372)
# Chain of EIF3H (O15372 whole entry): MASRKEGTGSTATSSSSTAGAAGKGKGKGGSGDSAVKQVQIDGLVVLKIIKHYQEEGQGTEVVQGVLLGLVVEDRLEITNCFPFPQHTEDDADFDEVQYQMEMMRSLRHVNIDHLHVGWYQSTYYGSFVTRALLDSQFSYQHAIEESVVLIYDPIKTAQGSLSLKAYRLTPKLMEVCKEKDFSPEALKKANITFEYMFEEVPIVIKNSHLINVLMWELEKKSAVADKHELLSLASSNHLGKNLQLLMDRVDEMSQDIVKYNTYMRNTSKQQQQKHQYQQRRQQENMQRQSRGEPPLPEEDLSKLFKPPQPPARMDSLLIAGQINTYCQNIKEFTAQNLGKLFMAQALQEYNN
# Summary of the method: as §1
# FAM105A = target: T3, FAM105A (UniProt Q9NUU6)
# T3 sequence (whole entry): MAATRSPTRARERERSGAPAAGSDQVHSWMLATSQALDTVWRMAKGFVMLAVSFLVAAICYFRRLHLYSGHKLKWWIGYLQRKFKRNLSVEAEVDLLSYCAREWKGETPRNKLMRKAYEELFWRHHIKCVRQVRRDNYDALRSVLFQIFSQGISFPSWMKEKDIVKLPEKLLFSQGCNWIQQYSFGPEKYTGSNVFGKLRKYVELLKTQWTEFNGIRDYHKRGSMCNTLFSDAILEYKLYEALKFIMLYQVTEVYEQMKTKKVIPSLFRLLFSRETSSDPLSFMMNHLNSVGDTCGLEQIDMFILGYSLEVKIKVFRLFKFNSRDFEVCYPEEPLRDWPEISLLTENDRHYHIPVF
# Summary of the method: as §1
# OTUB1 = OTUB1 (UniProt Q96FW1)
# Chain of OTUB1 (Q96FW1 whole entry): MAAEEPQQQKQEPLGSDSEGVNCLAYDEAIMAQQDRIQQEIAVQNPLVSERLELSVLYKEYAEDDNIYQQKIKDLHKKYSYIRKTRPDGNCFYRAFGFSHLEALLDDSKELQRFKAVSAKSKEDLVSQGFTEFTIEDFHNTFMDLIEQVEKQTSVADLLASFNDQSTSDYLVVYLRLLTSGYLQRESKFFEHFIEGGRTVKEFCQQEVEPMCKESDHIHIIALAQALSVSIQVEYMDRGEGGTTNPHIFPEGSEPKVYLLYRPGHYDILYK
# Summary of the method: as §1
# OTUD4 = target: T4, OTUD4 (UniProt Q01804)
# T4 sequence (whole entry): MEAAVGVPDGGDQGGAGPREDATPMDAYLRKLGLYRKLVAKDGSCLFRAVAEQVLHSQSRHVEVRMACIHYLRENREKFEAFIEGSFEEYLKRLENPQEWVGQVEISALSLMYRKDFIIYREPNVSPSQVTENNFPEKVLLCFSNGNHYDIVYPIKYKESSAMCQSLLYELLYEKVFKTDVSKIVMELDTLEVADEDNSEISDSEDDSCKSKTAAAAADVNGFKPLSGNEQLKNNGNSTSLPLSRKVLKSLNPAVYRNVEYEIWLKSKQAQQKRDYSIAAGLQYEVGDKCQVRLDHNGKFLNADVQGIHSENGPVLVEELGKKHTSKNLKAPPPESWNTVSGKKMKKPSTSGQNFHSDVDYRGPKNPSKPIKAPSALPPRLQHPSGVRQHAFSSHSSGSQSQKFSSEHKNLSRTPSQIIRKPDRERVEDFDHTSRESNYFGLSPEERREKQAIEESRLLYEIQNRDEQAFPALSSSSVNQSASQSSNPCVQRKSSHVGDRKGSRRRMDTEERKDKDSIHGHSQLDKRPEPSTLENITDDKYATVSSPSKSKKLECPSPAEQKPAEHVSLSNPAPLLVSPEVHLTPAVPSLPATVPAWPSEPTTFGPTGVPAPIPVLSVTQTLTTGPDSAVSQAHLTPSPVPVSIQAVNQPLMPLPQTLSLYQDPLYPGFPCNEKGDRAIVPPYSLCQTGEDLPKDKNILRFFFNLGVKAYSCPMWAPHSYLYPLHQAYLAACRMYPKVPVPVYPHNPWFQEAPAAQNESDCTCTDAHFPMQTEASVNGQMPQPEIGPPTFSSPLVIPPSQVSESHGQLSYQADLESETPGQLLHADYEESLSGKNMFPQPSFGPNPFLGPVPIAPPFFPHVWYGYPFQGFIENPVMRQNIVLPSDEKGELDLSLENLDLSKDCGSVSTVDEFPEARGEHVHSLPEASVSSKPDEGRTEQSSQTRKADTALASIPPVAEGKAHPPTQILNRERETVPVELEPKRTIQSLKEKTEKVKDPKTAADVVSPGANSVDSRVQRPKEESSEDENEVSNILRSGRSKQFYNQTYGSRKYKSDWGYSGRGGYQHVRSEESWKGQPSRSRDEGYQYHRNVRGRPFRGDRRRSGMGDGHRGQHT
# Summary of the method: as §1
# OTUD5 = target: T5, OTUD5 (UniProt Q96G74)
# T5 sequence (whole entry): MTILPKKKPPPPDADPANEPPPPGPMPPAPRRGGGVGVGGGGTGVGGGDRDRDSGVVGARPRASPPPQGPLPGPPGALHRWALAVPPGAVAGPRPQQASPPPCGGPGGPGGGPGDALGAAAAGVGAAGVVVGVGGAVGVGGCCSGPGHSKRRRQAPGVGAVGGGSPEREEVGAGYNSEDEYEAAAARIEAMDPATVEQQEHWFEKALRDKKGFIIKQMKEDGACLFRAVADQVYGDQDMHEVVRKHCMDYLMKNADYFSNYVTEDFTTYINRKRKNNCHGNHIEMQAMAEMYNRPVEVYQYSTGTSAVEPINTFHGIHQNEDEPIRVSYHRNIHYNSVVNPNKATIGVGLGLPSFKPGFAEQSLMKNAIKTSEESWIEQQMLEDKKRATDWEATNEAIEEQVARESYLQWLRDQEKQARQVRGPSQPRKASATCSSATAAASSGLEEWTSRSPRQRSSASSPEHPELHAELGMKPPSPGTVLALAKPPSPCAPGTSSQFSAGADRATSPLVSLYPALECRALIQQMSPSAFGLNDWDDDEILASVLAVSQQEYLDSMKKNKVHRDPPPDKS
# Summary of the method: as §1
smiles,measurement,setting,value
COc1ccc(C2CCCN2C(=O)CCl)c(OC)c1 (centres undefined),log2 ratio of Biotin-Ahx-Ub-VS probe labelling,ALG13,-0.266
same,log2 ratio of Biotin-Ahx-Ub-VS probe labelling,ATXN3,-0.54
same,log2 ratio of Biotin-Ahx-Ub-VS probe labelling,BAP1,-3.55 (active)
same,log2 ratio of Biotin-Ahx-Ub-VS probe labelling,EIF3F,-0.23
same,log2 ratio of Biotin-Ahx-Ub-VS probe labelling,EIF3H,-0.25
same,log2 ratio of Biotin-Ahx-Ub-VS probe labelling,FAM105A,0.0093
same,log2 ratio of Biotin-Ahx-Ub-VS probe labelling,OTUB1,0.0641
same,log2 ratio of Biotin-Ahx-Ub-VS probe labelling,OTUD4,0.0731
same,log2 ratio of Biotin-Ahx-Ub-VS probe labelling,OTUD5,-0.185
